Among all 360,000 compounds or so, about 3,000 (0.83%) were called active. Shown is part of a subset that was picked to be rich in actives. A number with no mark means an inactive call. Cut-off read from the data, not from the text of the source: active = inhibition above about 38%; inactive = the rest.
Target: G-protein coupled receptor 183 (Homo sapiens) (UniProt P32249)
Assay: EBI2 receptor antagonists, beta-arrestin recruitment, primary screen, cell-based, luminescence, 7a,25-OHC stimulation, uHTS (AID 651636);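 note: enzyme fragment complementation signal reports receptor beta-arrestin coupling in cells; 0% = agonist plus DMSO wells and 100% = wells without agonist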
Details: 7a,25-OHC stimulated, at 5 µM, active compounds read high

Chain of G-protein coupled receptor 183 (Homo sapiens) (P32249 whole entry, looked up, the tested form may be a part): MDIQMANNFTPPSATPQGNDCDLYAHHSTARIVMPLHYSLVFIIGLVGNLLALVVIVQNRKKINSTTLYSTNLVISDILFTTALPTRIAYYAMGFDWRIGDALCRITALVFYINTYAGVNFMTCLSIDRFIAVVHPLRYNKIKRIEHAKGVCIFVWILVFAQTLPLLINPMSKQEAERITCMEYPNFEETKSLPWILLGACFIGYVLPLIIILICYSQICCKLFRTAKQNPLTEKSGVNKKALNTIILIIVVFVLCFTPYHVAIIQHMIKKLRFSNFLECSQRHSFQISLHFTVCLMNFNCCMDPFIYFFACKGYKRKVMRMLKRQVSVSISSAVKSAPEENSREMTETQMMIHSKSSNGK

Row | SMILES | inhibition
1 | COc1cccc(C(=O)N2C[C@H]3C[C@@H](C2)c2cccc(=O)n2C3)c1 | -6.08%
2 | CC(C)c1ccc(OCC(=O)N2CCCN(C)CC2)cc1 | 2.02%
3 | O=C(CCC(=O)N1C[C@H]2C[C@@H](C1)c1cccc(=O)n1C2)NCc1ccccc1C(F)(F)F | -0.966%
4 | CC(=O)Nc1ccccc1C(=O)OCC(=O)c1cccc2ccccc12 | 12.7%
5 | CCOP(=S)(OCC)C(O)CCCCCn1c(=O)c(F)cn(C2CCCO2)c1=O (stereo not given) | -1.97%
6 | CN(c1ccccc1)c1ccc([N+](=O)[O-])c2nonc12 | 1.86%
7 | O=C(COc1ccc2ccccc2c1)N1CCN(Cc2ccncc2)CC1 | 66.2% (active)
8 | CC(C)(C)[C@]1(O)C[C@@H]2OC(=O)C[C@@]23C(=O)O[C@@H]2OC(=O)[C@H](O)[C@]213 | -2.99%
9 | O=C(CN1CCCCC1)Nc1ccc(Br)cc1C(=O)c1ccccc1Cl | -11.6%
10 | CN(C)c1nc(N(C)C)nc(N(C#N)CCCl)n1 | 2.53%
11 | COC(=O)C1=C(c2ccc(OCc3ccccc3)cc2)C[C@@H]2CC[C@H]1N2C(=O)NCc1cccc(F)c1 | 64.5% (active)
12 | COc1ccc(NC(=O)c2cn(CCC#N)nc2-c2ccc([N+](=O)[O-])cc2)cc1 | -6.27%
13 | O=C(Cc1ccccc1[N+](=O)[O-])N1CCN(Cc2ccc3c(c2)OCO3)CC1 | 5.95%
14 | CCc1ccc(OCC(=O)N2CCN(CC(=O)Nc3ccccc3Cl)CC2)cc1 | 73.1% (active)
15 | C[C@H]1CN([C@@H](C)CO)C(=O)CCCn2nncc2CO[C@H]1CN(C)C(=O)Oc1cccc2ccccc12 | -6.15%
16 | CC(=O)OC1C2(CC3N4C(=O)C5(CO)SSC4(CC31O)C(=O)N5C)OC(C)C(C)(C)C2=O (stereo not given) | 94.4% (active)
17 | COC(=O)C1=C(c2ccccc2OCc2ccccc2)C[C@@H]2CC[C@H]1N2C(=O)NCc1ccc(OC)cc1 | 26.2%
18 | COC(=O)C1=C(c2ccc(OCc3ccccc3)cc2)C[C@@H]2CC[C@H]1N2C(=O)NCc1ccc(Cl)cc1 | 22.1%
19 | CC(c1ccccc1)(c1ccccc1)c1ccncc1 | 11.4%
20 | CCC(=O)c1ccc(OCC(=O)N2CCN(CC(=O)Nc3ccc(C)cc3)CC2)cc1 | 6.66%
21 | Cc1cc(C)c2c(c1)NP(=S)(c1ccccc1)N2 (stereo not given) | 11.1%
22 | O=C1NC(=O)N(CCc2ccc(F)cc2)C(=O)/C1=C/C=C/c1ccccc1 | 58.5% (active)
23 | COC(=O)C1=C(c2cccc(OCc3ccccc3)c2)C[C@@H]2CC[C@H]1N2C(=O)NCc1ccc(Br)cc1 | 19%
24 | CC[N+](CC)(CC)CCCCCCCCCC[N+](CC)(CC)CC | 2.47%
25 | COC(=O)C1=C(c2ccc(F)cc2OCc2ccccc2)C[C@@H]2CC[C@H]1N2C(=O)NCc1ccc(OC)c(OC)c1 | 9.54%
